Laboratory results as given in the supplement of paper PMC11417369.
± gives the standard deviation of the averaged measurements. Whole data set: some 25,000 sequences, median “ln(normalized median fluorescence intensity)” near 7.9, cut for the highest 2% near 11. For the sample, the highest values were picked, then their nearest neighbours and some sequences at random.

The sequences below were run on PfAP2-I AP2 domain 3 (GST-tagged) (assay: gcPBM binding intensity (ln(normalized median fluorescence intensity)); higher = stronger DNA binding).
How it was run: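 The binding buffer was 1× PBS containing 1% milk, 0.2 mg/ml BSA, 0.5% salmon testes DNA and 0.03% Triton X-100. In it, GST-tagged P. falciparum DNA-binding domains expressed in E. coli were applied for 1 h to an Agilent 4 × 180k array of primer-extended double-stranded 36-bp intergenic genomic probes plus negative controls. Binding intensity, read with Alexa488 anti-GST antibody and a 488 nm scan, is the highest Masliner-normalised natural-log median intensity across replicate spots of either probe orientation.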

| Sequence | gcPBM binding intensity (ln) |
| --- | --- |
| TTAAAATCTTGAAAAGTGCATTATCATTTTGTAACG [GTGCAC_site9447] | 11.4 ± 0.73 |
| GATGTTTCTATTTTAGTGCATTTTAAATAAATAAAT | 10.4 ± 0.12 |
| ATATTACAAATATAATGTACAAAATATAAATATGCA [XGTACX_site8106] | 7.62 ± 0.3 |
| GATATATAATATAATACACACATTTTATGAATGTAA [CACACA_site24] | 7.66 ± 0.32 |
| TAAAACACTCATGGCACACATAAAACATTTTTATGA [CACACA_site3574] | 8.18 ± 0.24 |
| GCACAAATATATATATATATATATATATATATATAT [GTGCAC_negctrl_site661] | 9.07 ± 0.54 |
| AAATATTTATAGGTTTGTACTTATAAATAAAAAAAA [XGTACX_site7360] | 7.83 ± 0.41 |
| CCATTAAGACACATTGCACACGTGCACCCATAGAAA [CACACA_site4388] | 10.79 ± 0.021 |
| TATTTTATATAAAGGTGTACTTATACAAAAATATAT [XGTACX_site7435] | 8.14 ± 0.28 |
| TACAGATACAGATACACACACACACCGAAATAAATA [CACACA_site4865] | 7.84 ± 0.37 |
| ACATAAATATAAACGTGTACATATATAAATATATAT [XGTACX_site7293] | 8.06 ± 0.26 |
| TTTATATAAATTTAAGTGCAAAATGAACAAGTGAAA | 10.1 ± 0.15 |
| GGGAAACGATTTAATACACACACGTATTATATATAT [CACACA_site1160] | 8.48 ± 0.59 |
| ATTTTAAAAAGGATAGTGCAAATGTTAAAATAGGAC | 10.6 ± 0.3 |
| GTTATAACTCAAATATGTACATATTATAAAACATAT [XGTACX_site6693] | 7.92 ± 0.47 |
| CCCTGCCTCTCTTTGGTGCGTTGTAACCCTCGAGGA | 10.3 ± 0.33 |
| AAAGAAAACGGACTTTGTACTTAAATATAATATAAA [XGTACX_site8585] | 7.69 ± 0.34 |
| ATGTAGAAGTAATGCACACATATGTATTTATATATA [CACACA_site5391] | 10.9 ± 0.68 |
| AATATAATATAATGCACACATAAAAAAAAAAAAATC [CACACA_site1303] | 11 ± 0.64 |
| TTAACAAAATTTTTAACACACAAAAAAAAAAAAAAA [CACACA_site1828] | 8.2 ± 0.8 |
| AAGGAAAATTTTTGGTGTACACAAAAAAATCCAAAA [XGTACX_site3596] | 8.46 ± 0.057 |
| ATTTTTATTCAGTTCACACACGCTTTAATATTATAT [CACACA_site3465] | 8.3 ± 0.58 |
| AGATTATATAAAAAAGTGCATATTTTCATTTTTTTT [GTGCAC_site9448] | 9.07 ± 0.13 |

| Sequence | gcPBM binding intensity (ln) |
| --- | --- |
| ATAAAGAATATAAATACACACTTAAATATAGATTAT [CACACA_site7804] | 7.6 ± 0.45 |
| TGTGTAATATTCTGTTGTACATAACTCATAAATAAA [XGTACX_site5308] | 7.95 ± 0.31 |
| TAGTTCTTTTAATTTAGTATTATACAATATTGGAAA [CACACA_negctrl_site521] | 7.49 ± 0.47 |
| ATTTTTTTCTTAGGAGTGCACTTATATTTATTTTAT | 10.8 ± 0.49 |
| AAAAATAAAAGGTGTGCACACAAAAATATATATATA [CACACA_site8507] | 9.74 ± 0.26 |
| GGAAATTTCAATATTTGTACATATATATATATATAT [XGTACX_site3222] | 9.56 ± 0.6 |
| TGAAGGATATATTCCGTGCACATATAAATATATACA | 11.035 ± 0.007 |
| CATAATTTAAAAAAGGTGCAAAATGGATAATATATA [GTGCAC_site9657] | 11.1 ± 0.57 |
| AAGAAGAGTTATTGTAGTACATTTTTAAATGTAATA [XGTACX_site7664] | 7.73 ± 0.34 |
| TAAATCAAAATAATTTAACACACAATTTTAATACTG [CACACA_site8744] | 7.34 ± 0.54 |
| TTTTTAATATATTAGGTGCACAATAATACACTTTAT | 11.51 ± 0.064 |
| TATATACATATATGCACACAAAAAAATATATATTTT [CACACA_site1729] | 8.99 ± 0.11 |
| ATTAGCAACATTGATAAATATAAACACACGAAAACA [TGCATGCA_negctrl_site97] | 8.09 ± 0.68 |
| GTGTAGTAAAATCGATGTACGTACAAATCAATTATT [XGTACX_site7662] | 8.06 ± 0.39 |
| TTATAATTTTTGAGCACACACAAGCATATATATATA [CACACA_site1798] | 9.475 ± 0.049 |
| TATCAAAATAAATGCACACAAATTGCACATATCTAT [CACACA_site1097] | 10.3 ± 0.11 |
| AACCAATTATATTTACGTACGTACGGTTTTTTATAT [XGTACX_site1291] | 7.94 ± 0.48 |
| TTTTTTTTTTTTTTTGCACACTTAAATTTGGTGGGG [CACACA_site2344] | 9.89 ± 0.19 |
| AAATAATACATTCGTACTACACATATATATTAAATA [XGTACX_site7806] | 7.84 ± 0.41 |
| ATAAATTTTTAAACAGCACACATAAATATAATATAT [CACACA_site8691] | 8.28 ± 0.4 |
| ACTACATAATACTATTCACACATTTTTTTTTTTTTT [CACACA_site5794] | 7.83 ± 0.58 |
| TGTAATAATTATTGCACGCACACAAAAACCTATAGA [CACACA_site2932] | 10.8 ± 0.88 |
| TAATATATTATAAACACATGCACATTAATAATAACT [TGCATGCA_site708] | 8.08 ± 0.58 |
